Measurements as given in PubChem BioAssay AID1159580 (chemical genetic matrix, 2015).
Where “and” joins values, the source holds several entries; their conditions need not be identical. Equal values may be shown once. The whole screen tested about 5,500 compounds, of which about 2,000 (36%) were called active. Roughly 18% stayed inconclusive and do not appear here. Rule as the data show it: active = normalized growth mostly below about 0.91 (no sharp cut-off); inconclusive = no clear call, values can overlap the other calls; inactive = mostly above about 0.92. Some of the results follow.

Test: chemical genetic growth profiling, strain panel (AID 1159580);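 also: tested at 20 µM; growth read once vehicle control cultures reached saturation at 30 °C; 1 = growth at the plate median or of vehicle wells; lower values mean less growth of the strain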
Conditions: S. cerevisiae deletion strains, growth OD

Measured: normalized growth

CO[C@H]1C[C@H](O[C@H]2[C@H](C)[C@@H](OC3O[C@H](C)C[C@H](N(C)C)[C@H]3OC(C)=O)[C@@H](C)C[C@]3(CO3)C(=O)[C@H](C)[C@@H](OC(C)=O)[C@@H](C)[C@@H](C)OC(=O)[C@@H]2C)O[C@@H](C)[C@@H]1OC(C)=O (some centres undefined)
inactive: locus YAL021C, strain ccr4, active compounds read low 0.998 | locus YAL026C, strain drs2, active compounds read low 1.01 | locus YAL030W, strain snc1, active compounds read low 0.989 | locus YBL061C, strain skt5, active compounds read low 1 | locus YBR009C, strain hhf1, active compounds read low 0.997 | locus YBR021W, strain FUR4, active compounds read low 0.996 | locus YBR023C, strain chs3, active compounds read low 0.996 | locus YBR171W, strain sec66, active compounds read low 1.01 | locus YBR229C, strain ROT2, active compounds read low 1.01 | locus YBR231C, strain swc5, active compounds read low 0.996 | locus YBR279W, strain paf1, active compounds read low 1 | locus YCL011C, strain gbp2, active compounds read low 1.01 | locus YCL016C, strain dcc1, active compounds read low 1 | locus YCL029C, strain bik1, active compounds read low 0.997 | locus YCL061C, strain MRC1, active compounds read low 0.992 | locus YCL069W, strain vba3, active compounds read low 0.994 | locus YCR088W, strain abp1, active compounds read low 0.994 | locus YDL005C, strain med2, active compounds read low 0.985 | locus YDL035C, strain GPR1, active compounds read low 1.01 | locus YDL040C, strain nat1, active compounds read low 0.998 | locus YDL074C, strain BRE1, active compounds read low 1 | locus YDL101C, strain DUN1, active compounds read low 1.01 | locus YDL134C, strain PPH21, active compounds read low 1 | locus YDL185W, strain tfp1, active compounds read low 0.981 | locus YDL192W, strain arf1, active compounds read low 0.989 | locus YDR001C, strain nth1, active compounds read low 0.992 | locus YDR069C, strain doa4, active compounds read low 0.998 | locus YDR101C, strain arx1, active compounds read low 1.01 | locus YDR137W, strain rgp1, active compounds read low 1 | locus YDR159W, strain sac3, active compounds read low 0.997 | locus YDR162C, strain NBP2, active compounds read low 1 | locus YDR195W, strain ref2 1 | locus YDR297W, strain sur2, active compounds read low 0.991 | locus YDR318W, strain mcm21, active compounds read low 0.993 | locus YDR334W, strain swr1, active compounds read low 1 | locus YDR335W, strain msn5, active compounds read low 0.998 | locus YDR388W, active compounds read low 0.979 | locus YDR392W, strain spt3, active compounds read low 0.996 | locus YDR502C, strain sam2, active compounds read low 0.977 | locus YEL003W, strain gim4, active compounds read low 1 | locus YEL037C, strain rad23, active compounds read low 0.998 | locus YEL061C, strain CIN8 (second series), active compounds read low 1 | locus YEL061C, strain CIN8, active compounds read low 1.01 | locus YER015W, strain faa2, active compounds read low 0.998 | locus YER016W, strain bim1, active compounds read low 0.997 | locus YER110C, active compounds read low 0.988 | locus YER111C, strain swi4, active compounds read low 1.01 | locus YER155C, strain BEM2 (second series), active compounds read low 0.994 | locus YER155C, strain BEM2, active compounds read low 1.01 | locus YER167W, strain BCK2, active compounds read low 1 | locus YFR010W, strain ubp6, active compounds read low 1.01 | locus YGL078C, strain dbp3, active compounds read low 0.984 | locus YGL086W, strain mad1, active compounds read low 1 | locus YGL167C, strain pmr1, active compounds read low 0.996 | locus YGL173C, strain kem1, active compounds read low 1.01 | locus YGL227W, strain vid30, active compounds read low 1.02 | locus YGL240W, strain doc1, active compounds read low 1.01 | locus YGL248W, strain PDE1, active compounds read low 1.01 | locus YGL253W, strain hxk2, active compounds read low 0.991 | locus YGR078C, strain PAC10, active compounds read low 1.01 | locus YGR135W, strain pre9, active compounds read low 0.986 | locus YGR252W, strain gcn5, active compounds read low 0.933 | locus YHR013C, strain ard1, active compounds read low 0.986 | locus YHR027C, strain rpn1, active compounds read low 0.995 | locus YHR030C, strain SLT2, active compounds read low 1.01 and 0.973 | locus YHR079C, strain IRE1 (second series), active compounds read low 0.992 | locus YHR079C, strain IRE1, active compounds read low 0.987 | locus YHR094C, strain hxt1, active compounds read low 0.988 | locus YHR129C, strain ARP1, active compounds read low 1.01 | locus YHR142W, strain chs7, active compounds read low 1.01 | locus YHR200W, strain rpn10, active compounds read low 0.992 | locus YIL066C, strain RNR3, active compounds read low 1.01 | locus YIL073C, strain SPO22, active compounds read low 1 | locus YIL125W, strain kgd1, active compounds read low 0.988 | locus YIR030C, strain dcg1, active compounds read low 1 | locus YJL092W, strain hpr5, active compounds read low 1 | locus YJL095W, strain BCK1 (second series), active compounds read low 0.99 | locus YJL095W, strain BCK1, active compounds read low 1.01 and 0.973 | locus YJL115W, strain asf1, active compounds read low 1.02 | locus YJL129C, strain trk1, active compounds read low 0.979 | locus YJL134W, strain LCB3, active compounds read low 1 | locus YJL154C, strain vps35, active compounds read low 0.987 | locus YJL164C, strain tpk1, active compounds read low 1 | locus YJL166W, strain qcr8, active compounds read low 1 | locus YJL168C, strain set2, active compounds read low 0.994 | locus YJL187C, strain SWE1 (second series), active compounds read low 1.01 | locus YJL187C, strain SWE1, active compounds read low 1 | locus YJR043C, strain POL32, active compounds read low 0.986 | locus YJR066W, strain TOR1, active compounds read low 0.955
